Screening results as filed in PubChem.
Rows were chosen to be rich in hits. Some 21% of all compounds tested hit in one or more screens of this group.
NS1 function inh: inhibitors of influenza NS1 protein function; Potency, µM (top dose mostly 46.1 µM), for inactives: top-dose activity, positive = more growth; 270,000 compounds, 0.4% hits; calls by dose curve; note: potency is the fitted concentration of half-maximal effect; actives are rising curves; nearly all actives have a fitted effect of over 50% in size
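Compounds were scored for reversing the slow growth caused by influenza A NS1 in S. cerevisiae, measured by optical density at 600 nm. Assay medium contained 2% galactose at pH 6.0; NS1-free yeast of the same strain were the positive control.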
FBPA Giardia inh: Giardia lamblia aldolase inhibition. Potency, µM (doses to about 59.6 µM), without a hit: at the highest dose activity, negative = inhibition, actives largely listed as inhibitors. AID 2451. A8B2U2. 290,000 compounds, 0.71% hits. purified Giardia FBPA; note: potency is the fitted concentration of half-maximal effect; % is set by controls: 0 for no effect and ±100 for the full control effect; nearly all actives have a fitted effect of over 55% in size
Target sequence (A8B2U2 whole entry, looked up): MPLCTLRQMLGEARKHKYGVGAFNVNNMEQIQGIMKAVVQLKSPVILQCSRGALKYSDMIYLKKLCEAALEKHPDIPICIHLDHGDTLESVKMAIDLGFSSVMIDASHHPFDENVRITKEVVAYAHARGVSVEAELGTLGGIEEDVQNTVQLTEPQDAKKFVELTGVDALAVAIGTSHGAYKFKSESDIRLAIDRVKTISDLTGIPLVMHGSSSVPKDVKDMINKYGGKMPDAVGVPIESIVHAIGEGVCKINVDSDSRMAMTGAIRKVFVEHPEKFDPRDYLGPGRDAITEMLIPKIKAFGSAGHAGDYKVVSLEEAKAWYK
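Giardia FBPA (40 nM reagent) was preincubated 10 min at RT with compound (up to 57.5 uM final), then substrate plus GAPDH/TPI/NAD/arsenate coupling system with diaphorase/resazurin was added; resorufin fluorescence (525/598 nm) was read after 20 min.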
Pf growth 96h: P. falciparum growth inhibition at 96 hour, primary screen for plastid delayed-death inhibitors; P. falciparum luciferase reporter growth, 96 h; Potency, µM (doses to about 28.7 µM), inactives show at the highest dose activity change, negative = inhibition, hits mostly inhibitors; 320,000 compounds, 6.9% hits; note: potency is the fitted concentration of half-maximal effect; % is set by controls: 0 for no effect and ±100 for the full control effect
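Parasite growth measured via integrated firefly luciferase reporter in P. falciparum. Infected erythrocytes at 2% hematocrit, 0.05% parasitemia final were treated 96 hours at 37 C under 5% CO2, and luminescence was read.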
Shiga inhibitor: inhibitors of Shiga toxin in Vero cells. Vero cells, Shiga toxin protein synthesis inhibition reporter. inhibition, % at 38.7 µM. 290,000 compounds, 9.2% hits; in the data active = inhibition mostly above about 28%, no sharp cut-off; inactive = mostly below about 43%; note: 0% is about no effect
Pf growth 48h: inhibits P. falciparum growth in the first generation, 48 h. Potency, µM (top dose mostly 28.7 µM), for the others: top-dose activity change, negative = inhibition, actives largely listed as inhibitors. 310,000 compounds, 5.9% hits. P. falciparum luciferase growth in erythrocytes, 48 h; note: potency is the fitted concentration of half-maximal effect; % is set by controls: 0 for no effect and ±100 for the full control effect
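In quantitative HTS format, infected erythrocytes bearing luciferase-reporter parasites were treated for a single generation at 37 C. Luminescence after adding detection reagent served as the growth measure.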
CHX counter: counter-screen hit for Shiga toxin inhibitors, cycloheximide; cell reporter, cycloheximide protein synthesis inhibition counterscreen; max response, %; 300,000 compounds, 12% hits; in the data active = max response mostly above about 13%, no sharp cut-off; inactive = mostly below about 14%; note: read at 38.3 µM for the half of the compounds with a filed dose; 0% is about no effect
The depositor's hits bear a star; ? = inconclusive; . = no result given; [ ] = another dose, or the depositor's remark. Unless noted, calls come from the whole dose curve; as a rule, active = well fitted curve in the direction sought with a large enough effect; inconclusive = small, poorly fitted or top-dose-only effect, or another doubt; inactive = no such curve, though single readings can be large; an effect the other way counts as inactive or inconclusive.

SMILES | NS1 function inh | FBPA Giardia inh | Pf growth 96h | Shiga inhibitor | Pf growth 48h | CHX counter
CC1CCCCN1Cc1c(O)ccc2c(=O)c(-c3nc4ccccc4s3)c(N)oc12 (stereo not given) | -8% | 15% | 1µM* | 63* | 0.83µM* | 40*
CC1CCN(C(=O)Nc2cccc(NC(=O)N3CCC(C)CC3)c2)CC1 | -11% | -26% | -23%[5.75 µM] | 8 | -31% | 8
Cc1onc(-c2ccccc2)c1C(=O)N/N=C/c1ccccc1OC(C)C | 28% | . | -3% | -25 | 9% | 6
Cc1ccc(O)c(-c2[nH]ncc2C(=O)c2ccc(Cl)cc2)c1 | -3% | 1% | -13% | 4 | ? | -2
COc1ccc([N+](=O)[O-])cc1NC(=O)COC(=O)c1ccccn1 | . | -25% | 40% | 14 | 35% | 19
c1ccc(-c2nccc(-c3ccc4c(c3)OCO4)n2)cc1 | -3% | 1% | 39% | 70* | 117% | 55*
COC(=O)C1=C(C)N(Cc2ccccc2)C(=NCCN2CCOCC2)N[C@H]1CCc1ccccc1 | 7% | -9% | 2% | -7 | -1% | -2
CCN(CC)CCC(c1ccc(N(C)C)cc1)c1c(O)cc(OC)cc1OC (stereo not given) | ? | -8% | 1.5µM* | -7 | 1.2µM* | -5
COC(=O)Cn1c(=O)n(CCc2ccccc2)c(=O)c2c3c(sc21)CCCC3 | 13% | -6% | ? | 1 | . | -4
Cc1ncc([N+](=O)[O-])n1CCOC(=O)NC(NCc1cccnc1)C(Cl)(Cl)Cl (stereo not given) | 7% | 6% | ? | -8 | ? | -5
CCCc1nn(C)c(C(=O)Nc2ccccc2)c1Cl | -9% | 10% | 289% | 72* | 209% | 92*
Cc1cccc(N2CCN(C(=O)CN3C(=O)C4CC=CCC4C3=O)CC2)c1C (stereo not given) | . | 0% | 135% | 76* | 36% | 28
O=C(NCc1ccc(Cl)s1)C1CCC(=O)N(CCc2cccc(F)c2)C1 (stereo not given) | 3% | 2% | 0% | -7 | 15% | 1
CCCCSc1ccc(NC(=O)c2cccnc2)cc1 | -69% | 0% | . | 35 | -14% | 14*
O=C(CSc1nnnn1Cc1ccccc1)Nc1ccc2c(c1)OCO2 | -6% | 3% | . | 33* | 29% | 13*
N#C/C(=C\c1ccc(-c2nc3ccccc3s2)o1)C(N)=O | -4% | -1% | 100% | 50* | 86% | 38*
CC(C)NCC(O)Cn1c2c(c3ccccc31)CCc1c-2cnn1-c1ccccc1 (stereo not given) | -40% | -8% | ? | -28 | 2.9µM* | -9
O=C1CC(NS(=O)(=O)c2ccc([N+](=O)[O-])cc2)CN1c1ccc(Cl)cc1 (stereo not given) | . | . | -26% | . | -2% | .
CCOc1cc(NC(=S)NCC2CCCO2)c(OCC)cc1NC(=O)c1cccc(C)c1 (stereo not given) | 16% | -9% | 12µM* | -9 | ? | -3
COc1ccc2cc(CCNC(=O)c3cccs3)c(=O)[nH]c2c1 | 4% | 7% | 31% | 54* | ? | 48*
Cc1csc(SC(C)C(=O)Nc2ccc3c(c2)OCCO3)n1 (stereo not given) | . | 0% | 1% | 42 | 15% | 29*
O=C(c1cc(-c2cccs2)nc2ccccc12)N1CCN(CCO)CC1 | . | . | 74% | . | 43% | .
N[C@@H](CO)c1nnc([C@H](CCC(=O)O)NC(=O)C2CCNCC2)o1 | 4% | -4% | 83% | -11 | 67% | 6
Cc1cccc(-n2c(SCC(=O)NCc3ccco3)nc3ccccc3c2=O)c1 | -12% | -1% | -25% | 12 | ? | 2
CCCC[C@@H]1C[C@H]1C(NC(=O)c1ccccc1)c1ccc(C(F)(F)F)cc1 (stereo not given in full) | . | -4% | . | . | . | .
SMILES | NS1 function inh | FBPA Giardia inh | Pf growth 96h | Shiga inhibitor | Pf growth 48h | CHX counter
Cc1ccc(S(=O)(=O)NCc2ccccc2)cc1C(=O)NCC1CCCO1 (stereo not given) | . | . | 12% | . | -6% | .
CC(C)c1ccc(C2NC(=O)c3ccccc3O2)cc1 (stereo not given) | -20% | 6% | 11% | 101* | 17% | 19*
CC(=O)OCCN1CCN(C(=O)CN2C(=O)NC(c3ccccc3)(c3ccccc3)C2=O)CC1 | -6% | -2% | -16% | -10 | -10% | -3
CCc1cc2c(NCCC(=O)O)ncnc2s1 | -7% | 8% | 12µM* | -2 | 18% | -4
CCc1c(C)[nH]c2ccc(C)cc2c1=O | -11% | -2% | 13% | 45* | 1.7µM* | 22*
Cc1c(Cl)c([N+](=O)[O-])nn1CC(=O)NCc1ccco1 | 2% | 5% | 1.5µM* | -22 | 12% | -5
